Results taken from PubChem BioAssay (Tox21).
Results filed as inconclusive are left out. Calls of active or inactive are those of the source. Unless noted, calls follow the shape of the dose curve; as a rule, active = well fitted curve in the direction sought with a large enough effect in the repeat runs; inconclusive = weak or mixed curves; inactive = no such curve, though single readings can be large; an effect the other way counts as inactive or inconclusive.

Key:
[1] = qHTS assay to identify small molecule antagonists of the estrogen related receptor (ERR) signaling pathway from Tox21 library - cell viability counter screen (AID 1224834); also: nearly all actives have a fitted effect of over 30% in size
Procedure, shortened: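 Viability readout (CellTiter-Fluor fluorescence, 30 min at 37 C) multiplexed with the ERR assay; cells treated 17.5 h at 37 C with compounds delivered in DMSO.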

[2] = target: Luciferin 4-monooxygenase (Photinus pyralis) (UniProt P08659); assay: qHTS assay to identify small molecule inhibitors of firefly luciferase (AID 1224835); also: series mostly up to about 120 µM; nearly all actives have a fitted effect of over 25% in size
Luciferin 4-monooxygenase (Photinus pyralis), sequence (P08659 whole entry, looked up): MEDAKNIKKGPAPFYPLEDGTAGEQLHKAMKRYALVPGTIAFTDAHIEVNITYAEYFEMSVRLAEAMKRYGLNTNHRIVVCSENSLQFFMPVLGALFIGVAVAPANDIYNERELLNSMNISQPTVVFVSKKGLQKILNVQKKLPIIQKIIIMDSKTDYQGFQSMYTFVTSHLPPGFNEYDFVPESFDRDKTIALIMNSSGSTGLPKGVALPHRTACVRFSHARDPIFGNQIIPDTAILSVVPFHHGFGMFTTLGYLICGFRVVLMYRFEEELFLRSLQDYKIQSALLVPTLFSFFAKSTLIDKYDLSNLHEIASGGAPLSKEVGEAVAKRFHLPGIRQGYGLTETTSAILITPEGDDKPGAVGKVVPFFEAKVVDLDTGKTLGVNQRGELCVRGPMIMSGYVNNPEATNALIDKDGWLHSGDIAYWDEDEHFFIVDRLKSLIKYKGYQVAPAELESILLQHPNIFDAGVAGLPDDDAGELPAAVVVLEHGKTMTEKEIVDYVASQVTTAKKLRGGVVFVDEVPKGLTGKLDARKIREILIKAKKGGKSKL
Procedure, shortened: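 Quantitative HTS format; KM concentrations of both substrates. Purified P. pyralis FLuc activity quantified from luminescence images.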

[3] = qHTS assay to identify small molecule agonists of the constitutive androstane receptor (CAR) signaling pathway - cell viability counter screen (AID 1224836); also: series mostly up to about 92 µM; nearly all actives have a fitted effect of over 45% in size
Procedure, shortened: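 Multiplexed viability check: HepG2-CYP2B6-hCAR cells, 15-point compound dosing, 0.75 uM PK11195 final, 23 h at 37 C, CellTiter-Fluor fluorescence.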

[4] = qHTS assay to identify small molecule antagonists of the constitutive androstane receptor (CAR) signaling pathway - cell viability counter screen (AID 1224837); also: series mostly up to about 92 µM; nearly all actives have a fitted effect of over 45% in size
Procedure, shortened: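 Fluorescence from CellTiter-Fluor served as the viability signal. Human hepatoma HepG2 cells stably bearing hCAR and CYP2B6-2.2kb received compound plus CITCO (50 nM final) for 23 hr.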

[5] = qHTS assay to identify small molecule antagonists of the estrogen related receptor signaling pathway with the pleiotropic PPARgamma coactivator (PGC) from Tox21 10K library - cell viability counter screen (AID 1224840; active = well fitted cell-killing curve with a large enough effect in the repeat runs, not every such curve was filed as active; also: nearly all actives have a fitted effect of over 40% in size)
Procedure, shortened: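 Compounds in DMSO, alongside positive and negative controls, were pinned onto PGC/ERR cells (2,000 per well). Exposure lasted 17.5 hours at 37 C, followed by a 30-minute CellTiter-Fluor incubation and fluorescence reading.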

[6] = qHTS assay to identify small molecule agonists of the hypoxia (HIF-1) signaling pathway - cell viability counter screen (AID 1224844; calls by dose curve; also: nearly all actives have a fitted effect of over 50% in size)
Procedure, shortened: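 Luminescent ATP content (CellTiter-Glo, 30 min, room temperature) served as the viability measure in HRE-bla ME-180 cells exposed to compounds for 17 hrs in low-serum medium (0.5% dialyzed FBS).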

[7] = qHTS assay to identify small molecule agonists of H2AX (AID 1224845; active = well fitted activation curve with a large enough effect in the signal ratio in the repeat runs, not every such curve was filed as active; the % refers to the signal ratio)
Procedure, shortened: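 Wild-type CHO-K1 cells plated overnight, then exposed 3 hr at 37C to compounds at 15 concentrations (0.76% DMSO). Lysed, then HTRF anti-pH2AX(S139)-cryptate/anti-H2AX-d2 detection after 24 hr at room temperature; emissions 665 and 620 nm.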

[8] = qHTS RealTime-Glo MT Cell Viability Assay in HepG2 cells - 24 hour (AID 1224867); also: nearly all actives have a fitted effect of over 50% in size
Procedure, shortened: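 HepG2 cells (600/well) were dispensed with RealTime-Glo reagents, incubated 5 h at 37 °C, then treated with compounds in DMSO for up to 40 h. Nonlytic NanoLuc luminescence reflecting viable cells was read at each stated time point.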

[9] = qHTS RealTime-Glo MT Cell Viability Assay in HEK293 cells - 32 hour (AID 1224868); also: top concentration of the series differs between compounds; nearly all actives have a fitted effect of over 50% in size
Procedure, shortened: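 HEK293 cells seeded with NanoLuc/prosubstrate reagent, rested 5 h at 37 C, then dosed and kept at 37 C up to 40 h. Nonlytic real-time luminescence from viable cells read at 0, 8, 16, 24, 32 and 40 h.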

[10] = A CellTox Green Cytotoxicity Assay to monitor cytotoxicity in HEK293 cells - 0 hour (AID 1224869); also: nearly all actives have a fitted effect of over 50% in size
Procedure, shortened: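 Each value comes from one timepoint of a single continuous run in which HEK293 cells with CellTox Green were exposed to compound for up to 40 h at 37 C, dye fluorescence rising with cell death.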

[11] = qHTS RealTime-Glo MT Cell Viability Assay in HepG2 cells - 40 hour (AID 1224870); also: nearly all actives have a fitted effect of over 50% in size
Procedure, shortened: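 HepG2 cells mixed with RealTime-Glo MT reagents (NanoLuc plus cell-permeant prosubstrate) were seeded at 600 cells/well, incubated 5 h at 37 C/5% CO2, then pinned with compounds in DMSO; nonlytic luminescence tracked viability during 40 h treatment.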

[12] = target: Thyrotropin receptor (Homo sapiens) (UniProt P16473); assay: qHTS assay to identify small molecule agonists of the thyroid stimulating hormone receptor (TSHR) signaling pathway (AID 1224843; calls by dose curve; also: nearly all actives have a fitted effect of over 45% in size)
Thyrotropin receptor (Homo sapiens), sequence (P16473 whole entry, looked up): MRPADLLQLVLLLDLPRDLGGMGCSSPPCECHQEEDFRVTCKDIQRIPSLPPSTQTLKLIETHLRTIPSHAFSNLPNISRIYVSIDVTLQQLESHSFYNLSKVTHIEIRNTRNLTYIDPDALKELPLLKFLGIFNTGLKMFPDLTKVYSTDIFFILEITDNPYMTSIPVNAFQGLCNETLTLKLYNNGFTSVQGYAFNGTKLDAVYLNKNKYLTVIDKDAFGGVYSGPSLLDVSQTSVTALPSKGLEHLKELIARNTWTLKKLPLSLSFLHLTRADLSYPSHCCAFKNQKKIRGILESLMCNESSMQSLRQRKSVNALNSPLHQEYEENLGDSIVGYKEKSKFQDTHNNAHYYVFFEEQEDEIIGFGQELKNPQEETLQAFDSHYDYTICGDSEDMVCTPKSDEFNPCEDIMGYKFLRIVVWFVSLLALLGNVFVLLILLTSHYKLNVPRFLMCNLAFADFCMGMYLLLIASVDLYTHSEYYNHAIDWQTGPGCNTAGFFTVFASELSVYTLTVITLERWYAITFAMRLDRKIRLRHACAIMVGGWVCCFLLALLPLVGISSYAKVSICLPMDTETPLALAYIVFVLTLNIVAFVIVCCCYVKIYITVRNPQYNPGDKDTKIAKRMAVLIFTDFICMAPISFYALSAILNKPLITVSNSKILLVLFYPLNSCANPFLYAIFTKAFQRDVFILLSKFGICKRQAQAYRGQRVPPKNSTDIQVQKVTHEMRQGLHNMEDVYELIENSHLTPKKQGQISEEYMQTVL
Procedure, shortened: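 TSHR-expressing HEK293 cells (800 per well) were exposed to compounds for 30 min at room temperature. cAMP was then detected by HTRF competition with cAMP-d2 and anti-cAMP cryptate, read after 1 h at room temperature. Fifteen concentrations, triplicate.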

[13] = qHTS assay to identify small molecule agonists of the hypoxia (HIF-1) signaling pathway (AID 1224846; active = well fitted activation curve with a large enough effect in the signal ratio in the repeat runs, not every such curve was filed as active; the % refers to the signal ratio)
Procedure, shortened: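 Measured by blue/green FRET after loading CCF4-AM: beta-lactamase expressed from a hypoxia response element in ME-180 cells. Test agents were delivered in DMSO and left 17 hrs; cells had been plated 5 hrs earlier in low-serum (0.5% dialyzed FBS) medium.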

[14] = qHTS assay to identify small molecule agonists of H2AX - cell viability counter screen (AID 1224847; calls by dose curve; also: top concentration of the series differs between compounds; nearly all actives have a fitted effect of over 30% in size)
Procedure, shortened: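 After overnight plating of 1000 CHO-K1 cells per well, a 15-concentration compound series was applied for 3 hr at 37C. Luminescence from CellTiter-Glo, read following 30 min at room temperature, reflected cell viability.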

[15] = target: Nuclear receptor subfamily 1 group I member 3 (Homo sapiens) (UniProt Q14994); assay: qHTS assay to identify small molecule antagonists of the constitutive androstane receptor (CAR) signaling pathway (AID 1224838);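 also: HepG2 cells stably expressing hCAR with CYP2B6 luciferase reporter stimulated by CITCO; nearly all actives have a fitted effect of over 40% in size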
Nuclear receptor subfamily 1 group I member 3 (Homo sapiens), sequence (Q14994 whole entry, looked up): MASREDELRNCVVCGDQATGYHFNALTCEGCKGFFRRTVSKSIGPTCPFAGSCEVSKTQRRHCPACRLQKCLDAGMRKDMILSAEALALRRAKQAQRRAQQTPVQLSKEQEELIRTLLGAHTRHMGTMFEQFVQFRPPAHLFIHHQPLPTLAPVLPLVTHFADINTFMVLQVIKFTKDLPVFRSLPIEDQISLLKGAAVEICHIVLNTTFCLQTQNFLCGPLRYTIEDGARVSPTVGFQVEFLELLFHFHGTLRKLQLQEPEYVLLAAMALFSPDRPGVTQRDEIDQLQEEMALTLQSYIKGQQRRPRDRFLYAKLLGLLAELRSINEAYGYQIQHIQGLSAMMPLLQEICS
Procedure, shortened: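 Quantitative HTS in double-stable HepG2-CYP2B6-hCAR cells. After 4 h plating, cells get compound (15 concentrations) and CITCO at 50 nM final, incubate 24 h at 37 C, then ONE-Glo luminescence is read.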

[16] = target: Nuclear receptor subfamily 1 group I member 3 (Homo sapiens) (UniProt Q14994); assay: qHTS assay to identify small molecule agonists of the constitutive androstane receptor (CAR) signaling pathway (AID 1224839);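 also: HepG2 cells stably carrying human CAR and a CYP2B6 luciferase reporter; series mostly up to about 92 µM; nearly all actives have a fitted effect of over 15% in size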
Procedure, shortened: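 Using human hepatoma HepG2 cells engineered with hCAR and a CYP2B6-2.2kb reporter, 15-concentration compound series were incubated 24 h alongside PK11195 at 0.75 uM final, with luminescence quantified afterwards.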

[17] = qHTS assay to identify small molecule antagonists of the estrogen related receptor signaling pathway with the pleiotropic PPARgamma coactivator (PGC) from Tox21 10K library (AID 1224841; call rule not given here)
Procedure, shortened: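 Compound exposure ran 18 hours at 37 C in PGC/ERR cells (2,000/well) that had first rested 6 hours in a 37 C/5% CO2 incubator. Luciferase activity was then detected with One-Glo after a 30-minute room-temperature step.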

[18] = qHTS assay to identify small molecule agonists of the estrogen related receptor signaling pathway with the pleiotropic PPARgamma coactivator (PGC) from Tox21 10K library (AID 1224842); also: nearly all actives have a fitted effect of over 15% in size
Procedure, shortened: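 PGC/ERR reporter cells (NTP line) were seeded 2,000 per well, rested 6 h at 37 C/5% CO2, then pin-dosed with compounds in DMSO for 18 h at 37 C; luciferase read by One-Glo luminescence after 30 min at room temperature.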

[19] = qHTS assay to identify small molecule antagonists of the estrogen related receptor (ERR) signaling pathway from Tox21 library (AID 1224848); also: nearly all actives have a fitted effect of over 50% in size
Procedure, shortened: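 Cells: ERR line, 2,000/well; 6 h preincubation 37 C/5% CO2. Cpd in DMSO via pin tool; 18 h, 37 C. ONE-Glo, 30 min RT, luminescence.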

Measured: Potency

CC1=C(C)C(=O)C(C(CCCCCC(=O)O)c2ccccc2)=C(C)C1=O (configuration not stated)
not listed: [12] | [13] | [14] | [15] | [16] | [17] | [18] | [19]
inactive: all other assays above

Cc1ccc2c(Cl)cc(Cl)c(O)c2n1
not listed: [11] | [15] | [16] | [17] | [18] | [19]
inactive: all other assays above

CC(C)Oc1ccccc1O
not listed: [4] | [8] | [14]
inactive: all other assays above

C=CC(=O)NC(C)(C)C
not listed: [4] | [8] | [10] | [17] | [18] | [19]
inactive: all other assays above

Clc1nc2ccccc2nc1Cl
not listed: [9] | [15] | [16] | [17] | [18] | [19]
inactive: all other assays above

CC(C)=CCC[C@H](C)CCO
not listed: [13] | [15] | [16] | [17] | [18] | [19]
inactive: all other assays above

C=CC(C)CCC=C(C)C (configuration not stated)
not listed: [8] | [15] | [16] | [17] | [18] | [19]
inactive: all other assays above
